In PubChem BioAssay:
Active and inactive are the calls of the source.

Legend:
[1] = test system: Plasmodium falciparum Sir2 (PF13_0152, Sir2A); test: pfSir2 binders on small-molecule microarrays, primary screen, biochemical, small-molecule microarray, 635 nm fluorescence (AID 1098); settings: small-molecule microarray binding, fluorescence 635 nm; higher = more signal;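 further: score merges spot fluorescence intensity with its signal-to-noise ratio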
[2] = small-molecule microarray binders of probe aDKK1, primary screen, biochemical, biotinylated probe, 635/667 nm fluorescence (AID 1099); settings: higher = more signal;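 further: score merges 667nm spot fluorescence with signal to noise across triplicate slides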
[3] = small-molecule microarray binders of probe aCHRDL2, primary screen, biochemical, biotinylated probe, 635/667 nm fluorescence (AID 1100); settings: higher = more signal
[4] = splicing luciferase reporter signal modulators, primary screen, spliceosome inhibition project, cell-based, HEK293, splice +/- reporter (AID 1101); settings: luminescence, 24 h, higher = more signal, called active from +8 up or from −8 down;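 further: HEK293 cells carrying a splicing-competent luciferase reporter gene; test concentration not given here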
[5] = biological target: Fibroblast growth factor 10 (Homo sapiens) (UniProt O15520); test: FGF10 binders on small-molecule microarrays, primary screen, biochemical, small-molecule microarray, 635 nm fluorescence (AID 1102); settings: FGF10 binding, fluorescence 635 nm, higher = more signal
Sequence of Fibroblast growth factor 10 (Homo sapiens) (O15520 whole entry, looked up): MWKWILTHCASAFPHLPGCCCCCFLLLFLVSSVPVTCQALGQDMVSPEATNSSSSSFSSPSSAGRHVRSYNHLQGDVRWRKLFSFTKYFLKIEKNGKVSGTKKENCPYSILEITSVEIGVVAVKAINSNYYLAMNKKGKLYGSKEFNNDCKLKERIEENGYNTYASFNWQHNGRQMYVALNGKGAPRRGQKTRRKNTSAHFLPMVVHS

[6] = test system: glycogen synthase kinase-3 (GSK3A per assay name; protocol says GSK3B); test: GSK3 binders on small-molecule microarrays, primary screen, biochemical, small-molecule microarray, 635 nm fluorescence, GSK3A (AID 1103); settings: small-molecule microarray binding, fluorescence 635 nm; higher = more signal; further: the record names both GSK3A and GSK3B
[7] = biological target: Epidermal growth factor receptor (Homo sapiens) (UniProt P00533); test: EGFR binders on small-molecule microarrays, primary screen, biochemical, small-molecule microarray, 635 nm fluorescence (AID 1104); settings: EGFR binding, higher = more signal;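 further: score merges 667 nm emission intensity with spot signal to noise over triplicate slides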
Sequence of Epidermal growth factor receptor (Homo sapiens) (P00533 whole entry, looked up): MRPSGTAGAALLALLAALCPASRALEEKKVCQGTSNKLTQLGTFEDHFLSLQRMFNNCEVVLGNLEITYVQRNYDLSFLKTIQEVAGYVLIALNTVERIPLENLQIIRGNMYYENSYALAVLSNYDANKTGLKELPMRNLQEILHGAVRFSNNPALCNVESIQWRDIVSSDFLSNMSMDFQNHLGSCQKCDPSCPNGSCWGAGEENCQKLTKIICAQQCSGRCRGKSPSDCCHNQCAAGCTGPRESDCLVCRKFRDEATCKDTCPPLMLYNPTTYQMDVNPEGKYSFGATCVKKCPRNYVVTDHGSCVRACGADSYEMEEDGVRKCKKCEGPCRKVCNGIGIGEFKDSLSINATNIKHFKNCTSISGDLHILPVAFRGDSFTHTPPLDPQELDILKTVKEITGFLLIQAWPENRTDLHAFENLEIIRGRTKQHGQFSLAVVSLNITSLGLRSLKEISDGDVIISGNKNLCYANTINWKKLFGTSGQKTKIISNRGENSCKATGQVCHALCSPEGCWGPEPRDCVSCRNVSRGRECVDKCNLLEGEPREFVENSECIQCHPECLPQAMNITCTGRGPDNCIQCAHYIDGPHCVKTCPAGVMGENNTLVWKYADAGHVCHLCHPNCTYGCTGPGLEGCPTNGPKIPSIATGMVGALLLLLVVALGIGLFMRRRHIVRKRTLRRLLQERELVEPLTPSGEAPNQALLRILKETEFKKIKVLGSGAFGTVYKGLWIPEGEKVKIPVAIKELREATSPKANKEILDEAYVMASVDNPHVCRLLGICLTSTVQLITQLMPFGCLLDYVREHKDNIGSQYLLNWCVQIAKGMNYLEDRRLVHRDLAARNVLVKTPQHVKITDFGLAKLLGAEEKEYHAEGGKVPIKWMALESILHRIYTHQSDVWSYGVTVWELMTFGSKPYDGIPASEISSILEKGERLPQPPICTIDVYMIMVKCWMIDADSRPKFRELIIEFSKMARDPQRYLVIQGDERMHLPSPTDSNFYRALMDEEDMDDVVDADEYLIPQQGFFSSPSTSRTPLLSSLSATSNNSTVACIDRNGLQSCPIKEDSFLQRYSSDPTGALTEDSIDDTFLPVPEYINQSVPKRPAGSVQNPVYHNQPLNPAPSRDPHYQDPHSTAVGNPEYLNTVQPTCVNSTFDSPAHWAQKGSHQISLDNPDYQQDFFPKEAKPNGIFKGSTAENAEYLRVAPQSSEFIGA

[8] = biological target: Follistatin-related protein 3 (Homo sapiens) (UniProt O95633); test: FSTL3 binders on small-molecule microarrays, primary screen, biochemical, small-molecule microarray, 635 nm fluorescence (AID 1105); settings: FSTL3 binding, higher = more signal;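 further: score merges emission near 667 nm and signal to noise per printed spot across three slides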
Sequence of Follistatin-related protein 3 (Homo sapiens) (O95633 whole entry, looked up): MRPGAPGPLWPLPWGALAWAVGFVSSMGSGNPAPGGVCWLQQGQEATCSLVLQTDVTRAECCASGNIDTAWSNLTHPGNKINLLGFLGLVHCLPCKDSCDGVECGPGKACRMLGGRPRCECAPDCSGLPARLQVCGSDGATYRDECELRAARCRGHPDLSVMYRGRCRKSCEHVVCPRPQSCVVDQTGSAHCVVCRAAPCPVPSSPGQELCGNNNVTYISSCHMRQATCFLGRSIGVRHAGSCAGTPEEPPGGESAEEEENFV

[9] = biological target: Dickkopf-related protein 1 (Homo sapiens) (UniProt O94907); test: DKK1 binders on small-molecule microarrays, primary screen, biochemical, small-molecule microarray, 635 nm fluorescence scan (AID 1106); settings: DKK1 binding, higher = more signal;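 further: score merges emission near 667 nm with signal to noise over three replicate slides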
Sequence of Dickkopf-related protein 1 (Homo sapiens) (O94907 whole entry, looked up): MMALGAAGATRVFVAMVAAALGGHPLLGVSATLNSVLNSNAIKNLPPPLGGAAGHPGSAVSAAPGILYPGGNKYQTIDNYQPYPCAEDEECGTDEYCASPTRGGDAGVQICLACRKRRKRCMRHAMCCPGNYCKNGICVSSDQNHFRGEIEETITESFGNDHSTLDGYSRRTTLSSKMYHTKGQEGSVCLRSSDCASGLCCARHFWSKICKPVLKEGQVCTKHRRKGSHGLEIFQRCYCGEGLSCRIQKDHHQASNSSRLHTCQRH

[10] = test system: Inhibin beta A chain (activin A); test: INHBA (activin A) binders on microarrays, primary screen, biochemical, small-molecule microarray, 635 nm fluorescence scan (AID 1107); settings: small-molecule microarray binding, higher = more signal;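 further: mouse activin A protein probed at 4.33 µg/mL on printed slides; score merges bound-protein fluorescence near 667 nm with spot signal-to-noise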
[11] = test system: Human papillomavirus type 1a protein E7 (residues 44-93); test: HPV1a E7 fragment binders on microarrays, primary screen, biochemical, small-molecule microarray, residues 44-93, 635 nm fluorescence (AID 1108); settings: small-molecule microarray binding, fluorescence 635 nm; higher = more signal;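 further: E7 fragment applied at 1 µg/mL in TBST for 1 h at 4 C; score combines spot fluorescence with its signal to noise ratio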
[12] = modulators of HCV replicon luciferase signal, primary screen, HCV replication inhibitor project, Huh7 cells, luciferase reporter (AID 1109); settings: 48 h, higher = more signal;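 further: huh7 hepatoma cells harbouring a luciferase neomycin HCV replicon reporter; luciferase luminescence as measure of HCV replicon replication; test concentration not given here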
[13] = biological target: Left-right determination factor 2 (Homo sapiens) (UniProt O00292); test: LEFTY2 binders on small-molecule microarrays, primary screen, biochemical, small-molecule microarray, 635 nm fluorescence scan (AID 1110); settings: LEFTY2 binding, higher = more signal
Sequence of Left-right determination factor 2 (Homo sapiens) (O00292 whole entry, looked up): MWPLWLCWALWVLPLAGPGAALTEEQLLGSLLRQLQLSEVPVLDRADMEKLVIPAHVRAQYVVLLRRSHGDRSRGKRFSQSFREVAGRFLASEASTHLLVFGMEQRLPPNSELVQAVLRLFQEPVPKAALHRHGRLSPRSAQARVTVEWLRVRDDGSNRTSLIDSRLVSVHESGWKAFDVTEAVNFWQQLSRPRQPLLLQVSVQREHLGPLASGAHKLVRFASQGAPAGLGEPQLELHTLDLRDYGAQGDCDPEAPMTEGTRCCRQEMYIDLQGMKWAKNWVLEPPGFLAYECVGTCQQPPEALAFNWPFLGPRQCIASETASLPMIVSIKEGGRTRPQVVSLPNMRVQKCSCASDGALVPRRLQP

[14] = biological target: Calmodulin-1 (Homo sapiens) (UniProt P0DP23); test: CALM1 binders on microarrays, EGTA buffer, profiling panel, biochemical, small-molecule microarray, Cy5-labelled CALM1 (AID 1111); settings: Cy5-CALM1 binding fluorescence, higher = more signal;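 further: labelled calmodulin applied in Tris saline Tween buffer holding calcium plus EGTA and DTT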
[15] = biological target: Calmodulin-1 (Homo sapiens) (UniProt P0DP23); test: calcium-bound CALM1 binders on microarrays, profiling panel, artefact control for SMM control-protein annotation, biochemical, small-molecule microarray, Cy5-labelled CALM1, plus calcium (AID 1112); settings: Cy5-CALM1 binding fluorescence, higher = more signal;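 further: score merges spot fluorescence with signal to noise from triplicate slides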
[16] = small-molecule microarray binders of probe aWnt5a, primary screen, biochemical, biotinylated probe, 635/667 nm fluorescence (AID 1113); settings: higher = more signal;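 further: score merges 667 nm fluorescence intensity with signal-to-noise per printed feature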
[17] = small-molecule microarray binders of probe aShh, primary screen, biochemical, biotinylated probe, 635/667 nm fluorescence (AID 1114); settings: higher = more signal;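 further: probe is biotin-labelled aShh protein from a stem cell growth factor screen; measures binding of labelled protein to compounds printed on the slide; score merges feature fluorescence at 667 nm with signal-to-noise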
[18] = small-molecule microarray binders of probe aNog, primary screen, biochemical, biotinylated probe, 635/667 nm fluorescence (AID 1115); settings: higher = more signal;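 further: probe is biotinylated aNog protein used at 0.15 µg/mL for 1 h at 4 C; z-score combines 667 nm fluorescence of each spot with its signal to noise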
[19] = biological target: Torsin-1A-interacting protein 1 (Homo sapiens) (UniProt Q5JTV8); test: LAP1 binders from COS7 cell lysate, primary screen, small-molecule microarray, 635/667 nm fluorescence (AID 1116); settings: COS7-hLAP1 lysate binding, 635 nm fluorescence, higher = more signal
Sequence of Torsin-1A-interacting protein 1 (Homo sapiens) (Q5JTV8 whole entry, looked up): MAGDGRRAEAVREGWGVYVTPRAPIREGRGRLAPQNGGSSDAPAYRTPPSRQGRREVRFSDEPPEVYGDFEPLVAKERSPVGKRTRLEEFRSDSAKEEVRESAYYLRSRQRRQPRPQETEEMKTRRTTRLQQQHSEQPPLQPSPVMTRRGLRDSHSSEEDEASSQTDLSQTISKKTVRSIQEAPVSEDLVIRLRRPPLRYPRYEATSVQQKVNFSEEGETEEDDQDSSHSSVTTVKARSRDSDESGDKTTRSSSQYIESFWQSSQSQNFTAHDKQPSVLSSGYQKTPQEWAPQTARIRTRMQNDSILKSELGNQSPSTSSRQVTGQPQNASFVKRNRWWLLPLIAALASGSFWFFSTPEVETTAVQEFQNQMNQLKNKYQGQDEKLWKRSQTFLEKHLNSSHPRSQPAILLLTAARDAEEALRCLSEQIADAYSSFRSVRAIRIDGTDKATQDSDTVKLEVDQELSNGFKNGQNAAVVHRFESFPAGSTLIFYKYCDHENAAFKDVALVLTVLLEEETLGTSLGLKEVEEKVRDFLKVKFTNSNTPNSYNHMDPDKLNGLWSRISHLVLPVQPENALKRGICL

[20] = biological target: Alpha-bungarotoxin (Bungarus multicinctus) (UniProt P60615); test: alpha-bungarotoxin binders on microarray, profiling panel, artefact control for SMM control protein annotation, biochemical, small-molecule microarray, Alexa647 label, 635/667 nm fluorescence (AID 1117); settings: alpha-BTX-A647 binding fluorescence, higher = more signal
Sequence of Alpha-bungarotoxin (Bungarus multicinctus) (P60615 whole entry, looked up): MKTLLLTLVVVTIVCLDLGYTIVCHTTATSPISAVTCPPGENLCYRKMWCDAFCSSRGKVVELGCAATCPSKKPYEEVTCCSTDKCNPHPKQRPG

SMILES | composite z-score [1] | composite z-score [2] | composite z-score [3] | z-score [4] | composite z-score [5] | composite z-score [6] | composite z-score [7] | composite z-score [8] | composite z-score [9] | composite z-score [10] | composite z-score [11] | z-score [12] | composite z-score [13] | composite z-score [14] | composite z-score [15] | composite z-score [16] | composite z-score [17] | composite z-score [18] | composite z-score [19] | composite z-score [20]
[N-]=[N+]=NCc1ccccc1C[C@@]1(C(=O)NCc2ccccc2)N=C(c2ccc(OCCCO)cc2)O[C@@H]1c1ccccc1N=[N+]=[N-] | -0.108 | 0.559 | 1.13 | -0.758 (inactive) | 0.894 | 1.21 | -0.475 | -0.206 | -0.666 | 0.376 | 1.41 | -2.26 | -0.346 | 1.31 | 0.845 | 0.0839 | 0.108 | 1.29 | 1.45 | 0.937
CC(C)(C)OC(=O)CC[C@]1(C(=O)NCc2ccccc2)N=C(c2ccc(OCCCO)cc2)O[C@H]1c1ccccc1CN=[N+]=[N-] | 1.45 | 0.242 | 0.545 | 0.22 (inactive) | 1.22 | 1.36 | 0.227 | 1.37 | 0.133 | 0.554 | 1.41 | -2.11 | 0.735 | 1.27 | -0.232 | 0.152 | 0.0483 | -0.0768 | 1.69 | 0.466
O=C1O[C@H](c2ccccc2)[C@H](c2ccccc2)N2[C@H]1[C@@H](C(=O)NC[C@H](O)c1ccccc1)[C@]1(C(=O)Nc3ccc(C#CCCO)cc31)[C@H]2c1ccc(OCCO)cc1 | 1.58 | 0.222 | 0.0751 | 0.613 (inactive) | 0.575 | 0.739 | 0.037 | 0.701 | 0.264 | 0.503 | 1.1 | -1.32 | -0.312 | 1.1 | 0.547 | -0.0758 | 0.241 | 0.509 | 0.213 | 1.16
O=C1O[C@H](c2ccccc2)[C@H](c2ccccc2)N2[C@H]1[C@@H](C(=O)Nc1nc3ccccc3s1)[C@]1(C(=O)Nc3ccc(C#CC4(O)CCCCCC4)cc31)[C@H]2c1ccccc1OCCO | 1.55 | -0.074 | -0.353 | -0.215 (inactive) | 1.35 | 1.33 | 0.49 | 1.32 | 0.452 | -0.0311 | 1.37 | -2.69 | 0.561 | 1.04 | -0.243 | 0.0068 | 0.0469 | 0.345 | 1.34 | 0.0934
CN(C)CCCNC(=O)[C@@]1(c2ccc([N+](=O)[O-])cc2)CC(=O)N(CC23CC4CC(CC(C4)C2)C3)[C@@H]1c1ccc(CO)cc1I | 1.59 | -0.0761 | 0.407 | -0.854 (inactive) | 0.879 | 0.556 | 0.555 | 1.34 | 1.08 | 0.0974 | 1.39 | -3.54 | 0.703 | 0.307 | -0.0622 | 0.0668 | 0.462 | 0.192 | 1.27 | 1.15
COCCOC(=O)N1C(=O)[C@@]2(c3cc(C#Cc4ccc(OC)cc4)ccc31)[C@H](c1ccccc1OCCO)N1[C@H](c3ccccc3)[C@H](c3ccccc3)OC(=O)[C@H]1[C@@H]2C(=O)N1CCCCCCC1 | 1.2 | 2.8 | 1.79 | -1.38 (inactive) | 1.29 | 1.34 | 1.49 | 1.61 | 2.12 | 1.91 | 1.03 | -1.36 | 1.17 | 2.84 | 1.6 | 1.26 | 2.59 | 3.38 | 5.26 | 1.8
C=CCC(OC(C)=O)[C@@H]1[C@@H](N(Cc2cccc3ccccc23)C(=O)c2cccc3ccccc23)c2cc(OCCCO)ccc2N1C(=O)c1ccc(-c2ccccc2)cc1 (stereo not given in full) | 0.17 | 0.0752 | -0.0302 | -0.566 (inactive) | 0.0819 | 0.0512 | 0.364 | -0.184 | 0.0116 | 0.855 | -0.0699 | -0.599 | 0.79 | 0.0898 | 0.766 | 0.0229 | -0.117 | -0.215 | 0.197 | -0.574
COc1cc(OC)c(C(O)C2C=CC3C(=O)N(C)C(=O)C3N2NC(=O)OC(C)(C)C)cc1Br (stereo not given) | 1.07 | 0.993 | 1.15 | 1.51 (inactive) | 1.32 | 1.33 | 0.26 | 1.41 | 0.057 | 0.594 | 1.45 | -0.706 | 0.469 | 1.74 | 0.767 | 0.302 | 0.551 | 1.71 | 1.26 | 1.85
CO[C@H]1O[C@H](CO)[C@@H](OC(=O)Nc2ccccc2-c2ccccc2)[C@H](OC(=O)Nc2ccc3c(c2)OCO3)[C@H]1OC(=O)Nc1ccc2c(c1)OCO2 | 1.38 | 0.244 | 0.485 | -1.2 (inactive) | 1.24 | 1.32 | 0.17 | 1.43 | 0.298 | 0.752 | 1.29 | 1.54 | 0.395 | 0.58 | -0.187 | -0.0194 | 0.398 | 1.19 | 1.76 | 1.25
O=C(CS)NCCCCCCNC(=O)[C@H]1C[C@H]2C(=O)N[C@@H](Cc3ccccc3)C(=O)N2[C@H]1c1ccc(O)cc1 | 1.67 | -0.249 | -0.0488 | -0.239 (inactive) | 1.39 | 0.992 | 0.0478 | 0.333 | 0.75 | -0.95 | 1.39 | -0.53 | 0.656 | -0.123 | -0.426 | -0.1 | -0.339 | -0.493 | 0.0397 | 0.329
CCOC(=O)c1ccc(NC(=O)O[C@H]2[C@H](OC(=O)Nc3ccc4c(c3)OCO4)[C@H](OC(=O)Nc3ccc4c(c3)OCO4)[C@@H](OC)O[C@@H]2CO)cc1 | 1.56 | 0.901 | 0.944 | 0.646 (inactive) | 1.33 | 1.33 | 0.517 | 1.39 | 1 | 0.673 | 1.03 | 0.295 | 0.803 | 1.41 | -0.179 | 0.0771 | 0.369 | 0.252 | 0.645 | 1.22
